These results are taken from PubChem BioAssay (Tox21).

Inconclusive results are not listed. Entries that show only a call come without a potency. Active and inactive are the calls of the source. Calls follow the shape of the dose curve; as a rule, active = well fitted inhibition curve with a large enough effect in the repeat runs; inconclusive = weak or mixed curves; inactive = flat fitted curve, though single readings scatter.

Luciferin 4-monooxygenase (Photinus pyralis), sequence (P08659 whole entry, looked up): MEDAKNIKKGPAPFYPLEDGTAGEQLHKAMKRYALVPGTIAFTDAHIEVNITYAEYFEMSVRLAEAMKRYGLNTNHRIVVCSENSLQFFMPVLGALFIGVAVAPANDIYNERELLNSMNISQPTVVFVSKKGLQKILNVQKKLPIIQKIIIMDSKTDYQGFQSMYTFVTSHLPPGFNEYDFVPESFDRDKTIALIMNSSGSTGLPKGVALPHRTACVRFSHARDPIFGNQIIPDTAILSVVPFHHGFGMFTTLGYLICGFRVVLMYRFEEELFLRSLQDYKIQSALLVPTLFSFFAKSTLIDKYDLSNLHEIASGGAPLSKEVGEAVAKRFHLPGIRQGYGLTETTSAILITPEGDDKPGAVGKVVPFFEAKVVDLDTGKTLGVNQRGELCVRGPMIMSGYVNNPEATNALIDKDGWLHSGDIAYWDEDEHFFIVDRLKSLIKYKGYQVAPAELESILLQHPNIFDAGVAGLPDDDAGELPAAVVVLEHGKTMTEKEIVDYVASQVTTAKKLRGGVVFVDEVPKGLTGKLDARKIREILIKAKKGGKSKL

In this assay the target is Luciferin 4-monooxygenase (Photinus pyralis) (UniProt P08659). Briefly: qHTS assay to identify small molecule inhibitors of firefly luciferase (AID 1224835). Also: nearly all actives have a fitted effect of over 25% in size. Particulars: purified P. pyralis luciferase, luminescence inhibition; series mostly up to 115 µM. From the text:
U.S. Tox21 Program National Center for Advancing Translational Sciences [NCATS] NIH Chemical Genomics Center [NCGC] U.S. Environmental Protection Agency [EPA] National Institutes of Environmental Health Sciences [NIEHS] National Toxicology Program [NTP] U.S. Food and Drug Administration [FDA] Tox21 Assay Overview: Firefly (Photinus pyralis) luciferase is one of the most commonly used transcriptional reporters. Firefly luciferase reporter-gene assays are generally considered one of the most sensitive assay types (Wood, 1995; Wood, 1998). However, it was initially observed, in 1991, by Thompson et al., that compounds that resemble the substrates of firefly luciferase (FLuc) can act as competitive inhibitors of the enzyme, and that these compounds, upon interaction with luciferase in the cell, can actually stabilize the protein and increase its half-life. Previous profiling work by other groups to determine the prevalence of compounds that affect FLuc enzymatic activity (PubChem AID 411) identified that ~3% of the MLSMR library (then at ~72K) inhibited FLuc. […] Thus the Tox21 10K library is profiled for activity against FLuc using a biochemical assay of purified FLuc and KM concentrations of FLuc substrates (D-luciferin and ATP).
These assay plates were then treated with 23nL of compound or DMSO using a Kalypsys pin tool, which allows for delivery of a 6-point interplate titration of each compound to the assay plate (quantitative HTS.) 1 uL of firefly luciferase mix (containing 50 mM Tris acetate, pH 7.6, 0.04 uM P. pyralis luciferase, 0.01% Tween, 0.05% BSA and dH2O) was then delivered by FRD to each well. Luciferase activity was then measured using a ViewLux CCD imager.
On the technique in general: In qHTS, concentration-response curves come from the screen itself.
Regarding `CC(COc1ccccc1)NN` (stereo not given), the Potency result is “inactive”. As for `CN1CCC(=C2c3ccccc3CCc3cccnc32)CC1`, the Potency entry was “inactive”. On to `CC(C)=CCC/C(C)=C/C#N`, for which the Potency entry is “inactive”. With `CCCCc1ccc2c(n1)[C@@H](c1ccc(OC)cc1C[C@H](C)C(=O)O)[C@H](C(=O)O)[C@H]2c1ccc2c(c1)OCO2`, the Potency entry is “inactive”.

In the case of `CC(C)c1ccc2ncccc2c1`, the Potency is 31.7 µM (active). Still for that read-out and setting: the entry for `C[N+](C)(CCOc1ccccc1)Cc1cccs1` is “inactive”; for `CC(C#N)(CCC(=O)O)N=NC(C)(C#N)CCC(=O)O` (stereo not given) it is “inactive”.

Take `CCOC(=O)C1=NOC(c2ccccc2)(c2ccccc2)C1`: the Potency is 71 µM (active). On the same count and under the same terms, the entry for `CN(C)CCCN(C)CCCN(C)C` is “inactive”; for `Cc1ccc(C(=O)c2ccccc2)cc1` it is 31.7 µM (active). As to `CC(C)CCCO`, the Potency result is “inactive”. On the same count and under the same terms, in the case of `CCCCCC(=O)OCCc1ccccc1` it was 15.9 µM (active); in that of `CC(CC=O)CC(C)(C)C` (stereo not given), “inactive”. In the case of `CCCCCCCCCCCCSC`, the Potency entry was “inactive”. On the same count and under the same terms, in the case of `CC[N+](C)(CC)CCOC(=O)C1c2ccccc2Oc2ccccc21` it was “inactive”. With `CCO[Si](OCC)(OCC)c1ccccc1`, the Potency entry is “inactive”.

As to `O=S(=O)(O)c1cc(O)c(O)c(S(=O)(=O)O)c1`, the Potency result was “inactive”. On the same count and under the same terms, in the case of `CC(C)(C#N)Nc1nc(Cl)nc(NC2CC2)n1` it was “inactive”; in that of `Cc1ccc(-c2ncc(Cl)cc2-c2ccc(S(C)(=O)=O)cc2)cn1`, “inactive”. For `C[N+]1(C)[C@@H]2CC(OC(=O)[C@H](CO)c3ccccc3)C[C@H]1[C@@H]1O[C@@H]12` (stereo not given in full), the Potency result was “inactive”. As to `Clc1cc(Cl)c(Cl)nc1Cl`, the Potency result was “inactive”. With `CCCc1ncc(C[n+]2ccccc2C)c(N)n1`, the Potency result is “inactive”. The same measure, in the same setting: the entry for `O=C1CCCCCCCCCCCCCCO1` is “inactive”; for `CC[N+](CC)(CC(=O)Nc1c(C)cccc1C)Cc1ccccc1` (tested in a mixture with another compound) it is “inactive”.

As for `CC1OC1C1CCC2(C)OC2C1` (stereo not given), the Potency entry is “inactive”. For the compound `CCCCN1C=CN(C)C1`, the activity change, negative = inhibition is -0.0434% [at 23.6 µM] (inactive). In the case of `CCCC(C)C(=O)OCC` (stereo not given), the Potency result is “inactive”. The same measure, in the same setting: in the case of `CC(=O)Oc1cccc(C)c1` it was “inactive”. Regarding `C=CCCC(=O)O`, the Potency result was “inactive”. With `C=C(C)C(=O)OCCOCCOCCOCCOC(=O)C(=C)C`, the Potency entry was “inactive”. On the same count and under the same terms, the entry for `CC(C)[C@H]1CC[C@@H](C)CC1=O` is “inactive”.

For the compound `CCOCC(C)O` (stereo not given), the Potency entry was “inactive”. On the same count and under the same terms, in the case of `COC(=O)C1=C(C)NC(C)=C(C(=O)OC(C)C)C1c1cccc2nonc12` (stereo not given) it was “inactive”. `O=C(CO)[C@@H](O)[C@H](O)[C@H](O)CO`: the Potency entry was “inactive”. Same read-out and setting: in the case of `C=C[Si](OC(C)=O)(OC(C)=O)OC(C)=O` it was “inactive”; in that of `NCCCC[C@H](N[C@@H](CCc1ccccc1)C(=O)O)C(=O)N1CCC[C@H]1C(=O)O`, “inactive”. Regarding `Nc1ccncc1N`, the Potency entry was “inactive”. On the same count and under the same terms, in the case of `CC12CCC(C(=O)C1=O)C2(C)C` (stereo not given) it was “inactive”; in that of `CNCCO`, “inactive”; in that of `CCN(CC#N)c1cccc(C)c1`, “inactive”.
